PubChem BioAssay

What was measured:
[1] = tested on: Human papillomavirus type 1a protein E7 (residues 44-93); assay: HPV1a E7 fragment binders on microarrays, primary screen, biochemical, small-molecule microarray, residues 44-93, 635 nm fluorescence (AID 1108); conditions: small-molecule microarray binding, fluorescence 635 nm; higher = more signal;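 also: E7 fragment applied at 1 µg/mL in TBST for 1 h at 4 C; score combines spot fluorescence with its signal to noise ratio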
[2] = modulators of HCV replicon luciferase signal, primary screen, HCV replication inhibitor project, Huh7 cells, luciferase reporter (AID 1109); conditions: 48 h, higher = more signal;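 also: huh7 hepatoma cells harbouring a luciferase neomycin HCV replicon reporter; luciferase luminescence as measure of HCV replicon replication; test concentration not given here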
[3] = molecular target: Left-right determination factor 2 (Homo sapiens) (UniProt O00292); assay: LEFTY2 binders on small-molecule microarrays, primary screen, biochemical, small-molecule microarray, 635 nm fluorescence scan (AID 1110); conditions: LEFTY2 binding, higher = more signal
Left-right determination factor 2 (Homo sapiens), sequence (O00292 whole entry, looked up): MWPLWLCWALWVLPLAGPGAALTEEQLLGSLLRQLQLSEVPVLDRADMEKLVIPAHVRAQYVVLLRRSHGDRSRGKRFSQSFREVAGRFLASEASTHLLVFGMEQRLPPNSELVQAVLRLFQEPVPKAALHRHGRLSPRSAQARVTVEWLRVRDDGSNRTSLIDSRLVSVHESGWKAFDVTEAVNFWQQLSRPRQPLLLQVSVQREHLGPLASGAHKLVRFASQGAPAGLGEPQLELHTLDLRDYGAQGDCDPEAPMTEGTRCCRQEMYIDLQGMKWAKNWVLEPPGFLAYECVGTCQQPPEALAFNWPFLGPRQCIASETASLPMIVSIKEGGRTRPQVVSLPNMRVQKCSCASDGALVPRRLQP

[4] = molecular target: Calmodulin-1 (Homo sapiens) (UniProt P0DP23); assay: CALM1 binders on microarrays, EGTA buffer, profiling panel, biochemical, small-molecule microarray, Cy5-labelled CALM1 (AID 1111); conditions: Cy5-CALM1 binding fluorescence, higher = more signal;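 also: labelled calmodulin applied in Tris saline Tween buffer holding calcium plus EGTA and DTT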
[5] = molecular target: Calmodulin-1 (Homo sapiens) (UniProt P0DP23); assay: calcium-bound CALM1 binders on microarrays, profiling panel, artefact control for SMM control-protein annotation, biochemical, small-molecule microarray, Cy5-labelled CALM1, plus calcium (AID 1112); conditions: Cy5-CALM1 binding fluorescence, higher = more signal;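 also: score merges spot fluorescence with signal to noise from triplicate slides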
[6] = small-molecule microarray binders of probe aWnt5a, primary screen, biochemical, biotinylated probe, 635/667 nm fluorescence (AID 1113); conditions: higher = more signal;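 also: score merges 667 nm fluorescence intensity with signal-to-noise per printed feature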
[7] = small-molecule microarray binders of probe aShh, primary screen, biochemical, biotinylated probe, 635/667 nm fluorescence (AID 1114); conditions: higher = more signal;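 also: probe is biotin-labelled aShh protein from a stem cell growth factor screen; measures binding of labelled protein to compounds printed on the slide; score merges feature fluorescence at 667 nm with signal-to-noise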
[8] = small-molecule microarray binders of probe aNog, primary screen, biochemical, biotinylated probe, 635/667 nm fluorescence (AID 1115); conditions: higher = more signal;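 also: probe is biotinylated aNog protein used at 0.15 µg/mL for 1 h at 4 C; z-score combines 667 nm fluorescence of each spot with its signal to noise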
[9] = molecular target: Torsin-1A-interacting protein 1 (Homo sapiens) (UniProt Q5JTV8); assay: LAP1 binders from COS7 cell lysate, primary screen, small-molecule microarray, 635/667 nm fluorescence (AID 1116); conditions: COS7-hLAP1 lysate binding, 635 nm fluorescence, higher = more signal
Torsin-1A-interacting protein 1 (Homo sapiens), sequence (Q5JTV8 whole entry, looked up): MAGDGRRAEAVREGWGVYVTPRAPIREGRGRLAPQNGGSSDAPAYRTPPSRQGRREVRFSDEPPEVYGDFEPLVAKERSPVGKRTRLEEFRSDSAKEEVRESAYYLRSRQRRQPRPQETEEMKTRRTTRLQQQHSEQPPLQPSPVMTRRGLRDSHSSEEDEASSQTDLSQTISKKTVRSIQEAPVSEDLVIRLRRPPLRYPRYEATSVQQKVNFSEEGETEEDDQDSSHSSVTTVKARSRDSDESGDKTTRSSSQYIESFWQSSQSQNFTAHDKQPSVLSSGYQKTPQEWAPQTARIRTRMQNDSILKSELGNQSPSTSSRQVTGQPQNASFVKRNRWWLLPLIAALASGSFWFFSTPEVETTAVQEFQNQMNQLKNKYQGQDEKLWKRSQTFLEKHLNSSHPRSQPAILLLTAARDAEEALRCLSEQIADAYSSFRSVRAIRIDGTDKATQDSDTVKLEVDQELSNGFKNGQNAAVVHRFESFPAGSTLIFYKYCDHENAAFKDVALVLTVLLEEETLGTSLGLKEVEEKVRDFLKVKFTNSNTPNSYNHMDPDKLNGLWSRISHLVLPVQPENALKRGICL

[10] = molecular target: Alpha-bungarotoxin (Bungarus multicinctus) (UniProt P60615); assay: alpha-bungarotoxin binders on microarray, profiling panel, artefact control for SMM control protein annotation, biochemical, small-molecule microarray, Alexa647 label, 635/667 nm fluorescence (AID 1117); conditions: alpha-BTX-A647 binding fluorescence, higher = more signal
Alpha-bungarotoxin (Bungarus multicinctus), sequence (P60615 whole entry, looked up): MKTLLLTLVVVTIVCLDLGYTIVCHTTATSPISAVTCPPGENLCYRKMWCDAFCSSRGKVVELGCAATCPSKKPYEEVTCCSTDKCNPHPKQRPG

COc1ccc(C(=O)Nc2ccc(CN3C(=O)[C@]4(O[C@H](CCn5cc(CCO)nn5)[C@@H]([Si](C)(C)c5ccc(OC)cc5)[C@@H]4C)c4ccccc43)cc2)cc1
composite z-score [1]: 1.05 | z-score [2]: -5.06 | composite z-score [3]: 0.465 | composite z-score [4]: 0.62 | composite z-score [5]: -0.0683 | composite z-score [6]: 0.0857 | composite z-score [7]: 0.199 | composite z-score [8]: -0.363 | composite z-score [9]: 0.793 | composite z-score [10]: 1.31

O=C1O[C@H](c2ccccc2)[C@H](c2ccccc2)N2[C@H]1[C@@H](C(=O)NC[C@H](O)c1ccccc1)[C@]1(C(=O)Nc3ccc(C#CC4=CCCCC4)cc31)[C@H]2c1ccc(OCCO)cc1
composite z-score [1]: 0.567 | z-score [2]: -1.91 | composite z-score [3]: 0.377 | composite z-score [4]: 0.977 | composite z-score [5]: 0.385 | composite z-score [6]: -0.0519 | composite z-score [7]: 0.0711 | composite z-score [8]: 0.0884 | composite z-score [9]: 0.6 | composite z-score [10]: 1.38

COCCOC(=O)N1C(=O)[C@@]2(c3ccccc31)[C@H](C(=O)N1CCc3cc(OC)c(OC)cc3C1)[C@H]1C(=O)O[C@H](c3ccccc3)[C@H](c3ccccc3)N1[C@@H]2c1ccccc1OCCO
composite z-score [1]: 0.583 | z-score [2]: -1.51 | composite z-score [3]: 0.284 | composite z-score [4]: 1.25 | composite z-score [5]: 0.868 | composite z-score [6]: -0.124 | composite z-score [7]: 0.319 | composite z-score [8]: 0.185 | composite z-score [9]: 0.987 | composite z-score [10]: 2.42

C#CCCCON=C1C[C@@H](O)[C@@H](O)[C@@H]2[C@@H]3C(=O)N(Cc4ccc5c(c4)OCO5)C(=O)[C@@H]3CC[C@H]12
composite z-score [1]: 1.36 | z-score [2]: -0.0463 | composite z-score [3]: 0.774 | composite z-score [4]: 0.601 | composite z-score [5]: -0.783 | composite z-score [6]: -0.0735 | composite z-score [7]: 0.0796 | composite z-score [8]: -0.326 | composite z-score [9]: 1.34 | composite z-score [10]: 0.24

C=CCc1cccc([C@@H]2[C@@H](C)CC[C@H]3C(=O)N4[C@H](c5cccc(CC=C)c5)[C@@H](C)CC[C@H]4C(=O)N23)c1
composite z-score [1]: 0.227 | z-score [2]: -3.5 | composite z-score [3]: 1.09 | composite z-score [4]: 0.254 | composite z-score [5]: -0.831 | composite z-score [6]: 0.0893 | composite z-score [7]: 0.0899 | composite z-score [8]: -0.216 | composite z-score [9]: 0.373 | composite z-score [10]: 1.88

C=CC[C@@]12N=C(c3ccc(OCCCO)cc3)O[C@@H]1c1ccccc1CN(Cc1ccccc1)C2=O
composite z-score [1]: 1.17 | z-score [2]: -3.23 | composite z-score [3]: -0.397 | composite z-score [4]: 1.06 | composite z-score [5]: 0.429 | composite z-score [6]: -0.0403 | composite z-score [7]: 0.116 | composite z-score [8]: 0.87 | composite z-score [9]: 1.08 | composite z-score [10]: 1.56

C=CCN(C(=O)C1N(c2ccc(CCO)cc2)C(=O)C2C(C(=O)O)C3C=CC21O3)C(C)(C)C (stereo not given)
composite z-score [1]: -0.266 | z-score [2]: 0.333 | composite z-score [3]: -2.38 | composite z-score [4]: -0.428 | composite z-score [5]: 0.966 | composite z-score [6]: -0.287 | composite z-score [7]: -0.27 | composite z-score [8]: -0.219 | composite z-score [9]: 1.71 | composite z-score [10]: -2.69

O=C1c2ccccc2[C@](Cc2ccccc2I)(C(=O)NCC(F)(F)F)[C@H](c2ccc(CO)cc2)N1Cc1ccccc1C(F)(F)F
composite z-score [1]: 0.517 | z-score [2]: -0.326 | composite z-score [3]: 0.13 | composite z-score [4]: 1.47 | composite z-score [5]: 0.296 | composite z-score [6]: -0.149 | composite z-score [7]: 0.164 | composite z-score [8]: -0.0101 | composite z-score [9]: 0.857 | composite z-score [10]: 0.449

CCOC(=O)C1=C[C@@H](c2ccccc2)N(S(=O)(=O)c2ccc(C)cc2)[C@H]1c1ccc(F)cc1
composite z-score [1]: 0.431 | z-score [2]: -1.97 | composite z-score [3]: 0.446 | composite z-score [4]: 0.37 | composite z-score [5]: 0.342 | composite z-score [6]: -0.0718 | composite z-score [7]: 0.0929 | composite z-score [8]: 0.862 | composite z-score [9]: 0.904 | composite z-score [10]: 1.27

CCCCCCc1nc(-c2cc(C)c(OC)c(C)c2)cc2c1[Si](C(C)C)(C(C)C)O[C@H]2c1ccccc1
composite z-score [1]: -0.57 | z-score [2]: 0.115 | composite z-score [3]: -0.607 | composite z-score [4]: -0.482 | composite z-score [5]: 0.244 | composite z-score [6]: -0.197 | composite z-score [7]: 0.0278 | composite z-score [8]: -0.0755 | composite z-score [9]: -0.872 | composite z-score [10]: 0.117

O=C1O[C@H](c2ccccc2)[C@H](c2ccccc2)N2[C@H]1[C@@H](C(=O)Nc1nc3ccccc3s1)[C@]1(C(=O)Nc3ccc(C#CC4=CCCCC4)cc31)[C@H]2c1ccccc1OCCO
composite z-score [1]: 1.35 | z-score [2]: -1.67 | composite z-score [3]: 0.59 | composite z-score [4]: 1.31 | composite z-score [5]: 0.149 | composite z-score [6]: -0.0714 | composite z-score [7]: -0.263 | composite z-score [8]: 0.184 | composite z-score [9]: 0.715 | composite z-score [10]: 1.04

O=C1O[C@@H](c2ccccc2)[C@@H](c2ccccc2)N2[C@@H](c3ccc(O)cc3)[C@]3(C(=O)Nc4ccccc43)[C@@H](C(=O)N3CCN(c4ncccn4)CC3)[C@H]12
composite z-score [1]: 0.746 | z-score [2]: -1.91 | composite z-score [3]: -0.389 | composite z-score [4]: 0.874 | composite z-score [5]: 1.09 | composite z-score [6]: -0.105 | composite z-score [7]: 0.182 | composite z-score [8]: 0.0486 | composite z-score [9]: 0.0398 | composite z-score [10]: 1.16

COc1ccc([C@H]2C[C@H]3C(Br)=C[C@]2(OC)C(=O)[C@]32CO2)cc1
composite z-score [1]: -0.681 | z-score [2]: -2.26 | composite z-score [3]: 0.219 | composite z-score [4]: -0.408 | composite z-score [5]: -0.668 | composite z-score [6]: -0.113 | composite z-score [7]: -0.0769 | composite z-score [8]: -0.176 | composite z-score [9]: 0.42 | composite z-score [10]: -0.268

C=CC[C@]1(C(=O)OC)N=C(c2ccc(OCCCO)cc2)O[C@H]1c1ccccc1CN=[N+]=[N-]
composite z-score [1]: -0.044 | z-score [2]: -1.31 | composite z-score [3]: -0.978 | composite z-score [4]: -0.643 | composite z-score [5]: 0.369 | composite z-score [6]: 0.0251 | composite z-score [7]: -0.0289 | composite z-score [8]: 0.121 | composite z-score [9]: 0.782 | composite z-score [10]: 1.14

CCOC(=O)C[C@H]1[C@H](OC(=O)c2ccccc2-c2ccccc2)[C@@H](NC(=O)C2CCCCC2)c2cc(OCCCO)ccc2N1C(=O)c1ccccc1
composite z-score [1]: 0.0771 | z-score [2]: -1.4 | composite z-score [3]: 1.13 | composite z-score [4]: -0.0784 | composite z-score [5]: -0.083 | composite z-score [6]: -0.213 | composite z-score [7]: -0.283 | composite z-score [8]: -0.0502 | composite z-score [9]: 0.584 | composite z-score [10]: 0.148
